Several values for one entry are separate records, joined by “and”; a condition that tells them apart may be missing. Identical values can stand only once. Values without a mark were called inactive. Records with an inconclusive call do not appear. Entries that show only a call come without a potency. Activity calls are given as the source filed them. Unless noted, calls follow the shape of the dose curve; as a rule, active = well fitted curve in the direction sought with a large enough effect; inconclusive = small, poorly fitted or top-dose-only effect, or another doubt; inactive = no such curve, though single readings can be large; an effect the other way counts as inactive or inconclusive.
What was measured:
[1] = Cell Viability - HepG2 (AID 433; calls by dose curve;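 also: potency is read from the fitted curve at half-maximal effect; potency for ATP loss meaning cytotoxicity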); conditions: qHTS
Outline: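 ATP luminescence (CellTiter-Glo) after 40 h compound exposure, 37 °C, HepG2, 1500 cells/well, complete medium. Normalized: DMSO = basal, 100 uM tamoxifen = 100% inhibition. AC50 via standard Hill equation.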

[2] = Cell Viability - MRC5 (AID 434; calls by dose curve;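 also: potency is read from the fitted curve at half-maximal effect; potency reflects cytotoxicity seen as loss of intracellular ATP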); conditions: MRC5 lung fibroblast viability, qHTS
Outline: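 qHTS cytotoxicity in human lung fibroblast MRC5 cells; 40 hr treatment, 37 °C; cellular ATP by luciferase luminescence; DMSO = 0%, 100 uM tamoxifen = 100% inhibition; Hill-fit AC50.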

[3] = Cell Viability - SK-N-SH (AID 435; calls by dose curve; also: potency is read from the fitted curve at half-maximal effect); conditions: SK-N-SH neuroblastoma cell viability qHTS
Outline: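 CellTiter-Glo ATP luminescence, 20 min RT read; cells pre-plated 5 hr, compound 40 hr at 37 °C, 1500 cells/well, complete medium. Normalized DMSO = 0, 100 uM tamoxifen = 100% inhibition; Hill-fit AC50.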

[4] = molecular target: Mitogen-activated protein kinase 10 (Mus musculus) (UniProt Q61831); test: JNK3 AlphaScreen Assay (AID 530; active = well fitted curve in either direction with a large enough effect, not every such curve was filed as active;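 also: kinase came from lysate of stimulated human HepG2 cells; signal reports phosphorylation of biotinylated GST-cJun 1-79 at Ser73 with 10 µM ATP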); conditions: JNK3 lysate, c-Jun phosphorylation; series mostly up to 57.1 µM
Outline: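 Compound titrations were preincubated 15 minutes at room temperature with substrate, antibody and pre-activated JNK3-containing HepG2 lysate. Reactions were started with 10 uM ATP and stopped with EDTA-containing bead buffer for AlphaScreen detection.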

[5] = Cell Viability - N2a (AID 540); conditions: N2a mouse neuroblastoma cell viability; at 92.2 µM (top of the series); also: nearly all actives have a fitted effect of over 45% in size
Outline: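 Luminescent ATP signal (CellTiter-Glo, 20 min at room temperature) served as the viability read-out after N2a cells were treated with compounds for 40 hours at 37 °C. Concentration-response data were fitted to the Hill equation for AC50.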

[6] = Cell Viability - SH-SY5Y (AID 544); conditions: SH-SY5Y neuroblastoma cell viability; viability change, negative = cytotoxic: at 92.2 µM (top of the series); also: nearly all actives have a fitted effect of over 55% in size; also: potency is read from the fitted curve at half-maximal effect
Outline: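 Luminescent ATP read-out (CellTiter-Glo) measures loss of viable SH-SY5Y neuroblastoma cells after 40 hr compound exposure at 37 °C. AC50 values derive from standard Hill modelling of qHTS concentration-response data.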

[7] = Cellular Toxicity (caspase-3) HepG2 (AID 654); conditions: HepG2 caspase-3 activation, luminescence, 0% = DMSO only, 100% = tamoxifen; series mostly up to 92.2 µM;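 also: cells exposed to compound for 16 hours before reading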
Outline: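 Cells plated 5 hr at 37 °C, compound added, incubated 16 hr at 37 °C. Caspase-Glo 3/7 reagent followed, 20 min at room temperature, then luminescence read. Activation scored as signal increase; AC50 from Hill fit.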

[8] = Cellular Toxicity (caspase-3) Jurkat (AID 655); conditions: Jurkat caspase-3 activation, luminescence, DMSO = 0%, tamoxifen = 100%; at 92.2 µM (top of the series);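 also: cells exposed to compound for 16 h at 37 °C before reading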
Outline: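 Luminescent caspase-3/7 readout (aminoluciferin substrate cleavage) in human T-cell leukemia Jurkat cells after 16 hr compound exposure. Concentration-response normalized to DMSO and 100 uM tamoxifen; AC50 by standard Hill equation.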

[9] = Cellular Toxicity (caspase-3) HUV-EC-C (AID 656); conditions: HUV-EC-C cells, caspase-3 activation (apoptosis), vehicle = 0, 100 µM tamoxifen = 100%; series mostly up to 92.2 µM
Outline: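 Luminescent caspase-3/7 activation (aminoluciferin substrate cleavage) in HUV-EC-C cells after 16 hr compound exposure, 37°C. Signal normalized to DMSO basal and 100 uM tamoxifen as 100%; AC50 from concentration-response fitted with the Hill equation.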

[10] = Cellular Toxicity (caspase-3) SHSY5Y (AID 657); conditions: SH-SY5Y caspase-3 activation, DMSO zero, 10 µM staurosporine = 100%; series mostly up to 91.7 µM;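 also: cells exposed to compound for 16 hours at 37 °C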
Outline: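 Luminescent caspase-3/7 readout (aminoluciferin release) in SH-SY5Y cells after 16 h compound exposure in complete medium. Activity scaled between DMSO basal and 10 uM staurosporine as 100%; concentration-response fitted to Hill equation for AC50.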

[11] = Cellular Toxicity (caspase-3) BJ (AID 658); conditions: BJ fibroblasts, luminescence, normalized: DMSO 0%, staurosporine 100%; series mostly up to 91.7 µM
Outline: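 Readout: Caspase-Glo 3/7 luminescence increase in BJ cells after 16 hr treatment at 37 °C. Staurosporine and tamoxifen served as positive controls; AC50 values came from Hill modelling of data normalized to DMSO and 10 uM staurosporine.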

[12] = Cellular Toxicity (caspase-3) MRC-5 (AID 659); conditions: MRC-5 cells, luminescence, normalized: DMSO 0%, 10 µM staurosporine 100%; series mostly up to 91.7 µM
Outline: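 Concentration-dependent caspase 3/7 activation is measured in human normal lung fibroblasts (MRC-5) following 16-hour treatment. AC50 values come from standard Hill-equation modeling of luminescence normalized to DMSO and 10 uM staurosporine.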

[13] = Cellular Toxicity (caspase-3) Mesangial (AID 660); conditions: mesangial cells, normalized: DMSO 0%, 100 µM tamoxifen 100%; series mostly up to 91.7 µM;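 also: combined caspase 3 and 7 activity read by Caspase-Glo luminescence; cells exposed to compound for 16 h before the caspase read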
Outline: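 Mesangial cells, 1000/well, 5 h settle at 37 °C; compound 16 h, 37 °C; Caspase-Glo 3/7 reagent 20 min RT; luminescence. Norm.: DMSO = 0%, tamoxifen 100 uM = 100%. AC50, Hill fit.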

[14] = Cellular Toxicity (caspase-3) SK-N-SH (AID 661); conditions: SK-N-SH caspase-3 activation, qHTS, DMSO as zero, staurosporine as full; series mostly up to 91.7 µM
Outline: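 Human neuroblastoma SK-N-SH, 1500 cells/well, 5 hr pre-incubation, then compound 16 hr, 37 °C. Caspase-Glo 3/7 reagent, 1 hr RT, luminescence. Norm. to DMSO/10 uM staurosporine; Hill-fit AC50.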

[15] = Cellular Toxicity (caspase-3) H-4-II-E (AID 663); conditions: H-4-II-E rat hepatoma, scaled: DMSO 0%, 100 µM tamoxifen 100%; series mostly up to 92.2 µM;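 also: cells exposed to compound for 16 hr before readout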
Outline: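 Apoptosis induction is scored as increased luminescence from caspase 3/7 substrate cleavage in rat hepatoma H-4-II-E cells exposed to compound for 16 hr. Activity is scaled between DMSO and 100 uM tamoxifen.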

[16] = Cellular Toxicity (caspase-3) Hek293 (AID 664); conditions: HEK293 caspase-3 activation, DMSO = 0%, 100 µM tamoxifen = 100%; series mostly up to 92.2 µM;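 also: cells exposed to compound for 16 h at 37 °C before readout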
Outline: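 Cells plated, 5 hr at 37 °C; compounds added; 16 hr at 37 °C; Caspase-Glo 3/7 reagent, 20 min RT; luminescence read. Activation expressed relative to DMSO and 100 uM tamoxifen, AC50 by Hill model.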

[17] = molecular target: Cytochrome P450 3A4 (Homo sapiens) (UniProt P08684); test: qHTS Assay for Activators of Cytochrome P450 3A4 (AID 885); conditions: recombinant CYP3A4, Luciferin-PPXE luminescence, 60 min; series mostly up to 57.1 µM; also: nearly all actives have a fitted effect of over 65% in size
Chain of Cytochrome P450 3A4 (Homo sapiens) (P08684 whole entry, looked up): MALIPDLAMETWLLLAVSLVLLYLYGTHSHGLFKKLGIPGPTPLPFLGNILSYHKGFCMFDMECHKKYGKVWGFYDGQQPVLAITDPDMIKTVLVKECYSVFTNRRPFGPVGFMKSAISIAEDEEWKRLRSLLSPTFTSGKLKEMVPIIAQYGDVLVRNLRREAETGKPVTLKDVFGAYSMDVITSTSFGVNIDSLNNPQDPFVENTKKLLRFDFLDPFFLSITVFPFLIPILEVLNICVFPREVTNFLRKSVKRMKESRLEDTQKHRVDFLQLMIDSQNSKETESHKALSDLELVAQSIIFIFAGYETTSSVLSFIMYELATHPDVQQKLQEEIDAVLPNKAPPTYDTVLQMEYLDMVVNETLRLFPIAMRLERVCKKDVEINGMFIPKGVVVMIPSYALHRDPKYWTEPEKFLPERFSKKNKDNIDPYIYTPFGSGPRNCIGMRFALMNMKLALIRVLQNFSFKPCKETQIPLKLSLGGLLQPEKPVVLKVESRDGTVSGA
Outline: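 20nM CYP3A4 + 25uM Luciferin-PPXE (=KM), 200mM KPO4; cpd 10 min RT; NADPH regen, 60 min RT; stop w/ detection buffer, 20 min; luminescence. Normalized to 57 uM ketoconazole.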

[18] = MultiTox-Fluor Cytotoxicity Assay - LYMP1-001 - Live Cells (AID 947); conditions: LYMP1-001 lymphoblastoid cells, live-cell protease fluorescence viability; series mostly up to 92.2 µM
[19] = Cell Viability - LYMP1-002 - Assay at 16 hr (AID 948); conditions: LYMP1-002 lymphoblastoid cell viability; series mostly up to 92.2 µM
Outline: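 LYMP1-002 human lymphoblastoid cells, 2500/well; 5 hr 37 C; cpd 16 hr 37 C; CellTiter-Glo 30 min RT; luminescence (ATP). Concentration-response, Hill-fit AC50. Pos ctrl tetraoctylammonium bromide.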

[20] = qHTS assay for small molecule disruptors of the mitochondrial membrane potential - 1 hr assay (AID 651754; calls by dose curve; also: nearly all actives have a fitted effect of over 35% in size; also: potency is read from the fitted curve at half-maximal effect); conditions: series mostly up to 92.2 µM
Outline: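 HepG2, 2,000 cells/well, overnight attachment; cpd or DMSO 1 hr, 37C/5% CO2; Mito-MPS dye 30 min, 37C; fluorescence monomer (490/535) and aggregate (540/590).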

SMILES	Potency [1]	Potency [2]	Potency [3]	outcome [4]	activity change, negative = cytotoxicity [5]	Potency [6]	outcome [7]	caspase-3 activation [8]	outcome [9]	outcome [10]	outcome [11]	outcome [12]	outcome [13]	outcome [14]	outcome [15]	outcome [16]	Potency [17]	Potency [18]	Potency [19]	Potency [20]
C[C@H]1CCCC(=O)CCC/C=C/c2cc(O)cc(O)c2C(=O)O1	> 92 µM	> 92 µM	59.8 µM (active)	inactive	-95.8% (active) and -87.8% (active)	12.6 µM (active) and 31.6 µM (active)	inactive	17.6% and 19.1%	inactive	inactive	inactive	inactive	inactive	inactive	inactive	inactive	inactive	inactive	inactive	37.6 µM (active)
COC1=CC(=O)O[C@@H](/C=C/c2ccc3c(c2)OCO3)C1	> 92 µM	> 92 µM	> 92 µM	inactive	-10.4%	inactive	inactive	-10%	inactive	inactive	inactive	inactive	inactive	inactive	inactive	inactive	inactive	inactive	inactive	inactive
COC1=CC(=O)OC(CCc2ccccc2)C1 (stereo not given)	> 92 µM	> 92 µM	> 92 µM	inactive	-9.01%	inactive	inactive	0.972%	inactive	inactive	inactive	inactive	inactive	inactive	inactive	inactive	inactive	inactive	inactive	inactive
COc1cc2c(cc1O)C[C@H]1c3c(cc(OC)c(O)c3-2)CCN1C																	inactive			
S=C(S)N1CCCC1																	inactive			
COc1cc(OC)c(/C=C2/C(=O)Nc3ccccc32)c(OC)c1																	inactive			
OCC(Br)CBr (stereo not given)	> 92 µM	> 92 µM	> 92 µM	inactive	-8.1%	inactive	inactive	0.101%	inactive	inactive	inactive	inactive	inactive	inactive	inactive	inactive		inactive	inactive	inactive
O=NN(c1ccccc1)c1ccccc1	> 92 µM	> 92 µM	> 92 µM	inactive	2.63%	inactive	inactive	3.48%	inactive	inactive	inactive	inactive	inactive	inactive	inactive	inactive		inactive	inactive	inactive
Cc1ccccc1N	> 92 µM	> 92 µM	> 92 µM	inactive	-19.6% and 1.37%	inactive	inactive	11.5% and 2.29%	inactive	inactive	inactive	inactive	inactive	inactive	inactive	inactive	inactive	inactive	inactive	inactive
Cc1cccc([N+](=O)[O-])c1	> 92 µM	> 92 µM	> 92 µM	inactive	-15.4%	inactive	inactive	-1.23%	inactive	inactive	inactive	inactive	inactive	inactive	inactive	inactive		inactive	inactive	inactive
